Screening results from PubChem BioAssay.
Jurkat NFkB inh: inhibitors of the PMA/ionomycin-induced NF-kB reporter in Jurkat cells | PMA/ionomycin-induced NF-kB luciferase reporter, luminescence | inhibition, % at 4 µM | AID 435003 | 330,000 compounds, 0.53% hits; in the data active means inhibition above about 50%
CSC inhib: cancer stem cell inhibition; cancer stem cell-like cells viability, luminescence; AID 2717; 300,000 compounds, 1.1% hits; inhibition, % at 7.5 µM; in the data active means inhibition above about 75%; tested in HMLE shEcad cells
Mdm2-MdmX inh: disrupts the human Mdm2-MdmX interaction | O15151+Q00987 | SaOS-2 split-luciferase Mdm2/MdmX complementation, luminescence | inhibition, % at 8 µM | 330,000 compounds, 3% hits;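 active means inhibition of at least 50% at 8 µM in the primary screen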
Target sequence (O15151 whole entry, looked up): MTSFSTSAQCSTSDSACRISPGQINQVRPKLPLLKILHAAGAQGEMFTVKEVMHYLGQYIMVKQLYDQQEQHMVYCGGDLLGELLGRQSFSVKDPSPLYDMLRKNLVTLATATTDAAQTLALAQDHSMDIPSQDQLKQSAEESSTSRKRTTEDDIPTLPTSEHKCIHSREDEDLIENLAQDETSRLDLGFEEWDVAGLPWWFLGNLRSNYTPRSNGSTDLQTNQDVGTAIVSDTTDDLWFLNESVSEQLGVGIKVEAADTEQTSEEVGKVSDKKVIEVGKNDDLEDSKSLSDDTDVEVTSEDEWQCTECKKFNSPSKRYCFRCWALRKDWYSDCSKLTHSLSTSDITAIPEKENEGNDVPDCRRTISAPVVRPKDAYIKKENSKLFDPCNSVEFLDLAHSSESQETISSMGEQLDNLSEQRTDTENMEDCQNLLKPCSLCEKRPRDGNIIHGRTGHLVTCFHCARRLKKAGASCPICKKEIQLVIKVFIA
Target sequence (Q00987 whole entry, looked up): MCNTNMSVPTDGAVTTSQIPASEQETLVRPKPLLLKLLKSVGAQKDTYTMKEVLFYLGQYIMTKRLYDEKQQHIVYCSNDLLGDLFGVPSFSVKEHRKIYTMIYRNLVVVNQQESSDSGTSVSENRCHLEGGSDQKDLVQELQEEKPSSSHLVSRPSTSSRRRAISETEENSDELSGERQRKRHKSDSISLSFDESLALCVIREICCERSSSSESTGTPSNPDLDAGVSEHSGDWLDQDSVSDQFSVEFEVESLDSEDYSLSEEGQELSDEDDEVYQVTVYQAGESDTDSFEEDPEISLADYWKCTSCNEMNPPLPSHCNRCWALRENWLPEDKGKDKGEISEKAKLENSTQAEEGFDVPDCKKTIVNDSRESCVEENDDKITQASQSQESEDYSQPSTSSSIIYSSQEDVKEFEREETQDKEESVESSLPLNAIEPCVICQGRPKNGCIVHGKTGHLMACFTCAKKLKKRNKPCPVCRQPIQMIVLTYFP
Gli-Sufu antag: Gli-Sufu pathway antagonism. Sufu-KO-LIGHT fibroblasts, Gli luciferase reporter luminescence. inhibition, % at 5 µM. 340,000 compounds, 0.74% hits. AID 588413;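 active means inhibition above about 55%, limit read from the data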;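 further: 0% = DMSO-treated cells and 100% = wells with medium but no cells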
697 NFkB inh: inhibitors of the PMA/ionomycin-induced NF-kB reporter in 697 B cells | 697 B-cell NF-kB luciferase reporter, 16 h | inhibition, % at 4 µM | 330,000 compounds, 0.33% hits | AID 435022; in the data active means inhibition above about 35%
Beta cell apopt: beta cell apoptosis inhibition; AID 435005; INS-1E cytokine-induced death, ATP luminescence, 48 h; percent of positive-control rescue, neutral wells zero; protection from apoptosis, % (no concentration beside the values); 300,000 compounds, 0.8% hits;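 active means Every replicate reaches about 75%, or at least half do and their mean reaches it too, limit read from the data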;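 further: 0% = cytokine-treated negative control wells and 100% = positive control rescue; higher means more ATP so stronger rescue from cytokine killing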
Jurkat NFkB conf: lowers PMA/ionomycin-induced NF-kB signal in Jurkat cells | shares compounds with Jurkat NFkB inh | Jurkat NF-kB luciferase, 16 h | inhibition, % at 4 µM | 2,700 compounds, 27% hits | AID 435020;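 active means inhibition reaching about 45% at 4 µM in either replicate, limit read from the data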;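 further: plate controls were PMA/ionomycin stimulated DMSO wells for no effect and unstimulated DMSO wells for full effect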
697 NFkB conf: inhibitors of the PMA/ionomycin-induced NF-kB reporter in 697 B cells, retest | inhibition, % at 4 µM | shares compounds with 697 NFkB inh | AID 449746 | 2,000 compounds, 35% hits | 697 B-cell NF-kB luciferase, 16 h; in the data active means inhibition mostly above about 28%, no sharp cut-off; inactive means mostly below about 22%
Mdm2-MdmX conf: confirmation of human Mdm2/MdmX interaction inhibitors; shares compounds with Mdm2-MdmX inh; 10,000 compounds, 55% hits; Mdm2-MdmX binding, luminescent assay; inhibition, % at 8 µM; in the data active means inhibition above about 40%
Full FLuc ctr: full-length luciferase inhibition in Mdm2/MdmX counter-screen; shares compounds with Mdm2-MdmX inh; SaOS-2 full-length luciferase counterscreen, luminescence; inhibition, % at 8 µM; 6,200 compounds, 77% hits;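 active means mean inhibition at 8 µM reaching about 37%, which flags the compound as non-specific, limit read from the data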;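 further: p53-null SaOS-2 cells with luciferase driven by a doxycycline-inducible promoter; compound on cells about two nights before reading with doxycycline added after day one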
The depositor's hits bear a star; i = inactive; x = not tested or not shown; ! = not confirmed by another sample. Most compounds without a hit are left out; they make up all but 4.5% or so of the library.

SMILES	Jurkat NFkB inh	CSC inhib	Mdm2-MdmX inh	Gli-Sufu antag	697 NFkB inh	Beta cell apopt	Jurkat NFkB conf	Mdm2-MdmX conf	Full FLuc ctr	others
O=C1C2C3C=CC(C3)C2C(=O)N1c1ccc(-c2nc3ccccc3o2)cc1 (centres undefined)	-172	-6	-22	24	-107	-3	-55	x	x
O=C(Nc1ccc(N2CCCC2)c(Cl)c1)c1ccco1	-165	x	-128	-83	-198	x	-25	x	x
CCc1ccccc1NC(=O)CNC(=O)CCc1nc2sc3c(c2c(=O)[nH]1)CCCC3	2	-8	3	-5	11	x	x	x	x
CCSc1nnc(Cn2c(=O)sc3ccccc32)n1-c1ccccc1C	-11	x	8	2	6	2	x	x	x
COc1cccc(N/C(N)=N/c2nc(CSc3ccccn3)cc(=O)[nH]2)c1	58*	6	52*	x	-45	2	56*	49*	79*
Cc1ccc(O)c(N=Nc2nccs2)c1	59*	1	75*	17	-82	89*	79*	64*	23
Cc1cc(NC(=O)CSc2nc3c(sc4ccccc43)c(=O)n2CCCN2CCOCC2)n[nH]1	59*	58	70*	-77	38*	68	59*	82*	125*	697 NFkB conf=27
Cc1ccccc1NC1=C/C(=N\S(=O)(=O)c2cccs2)c2ccccc2C1=O	51*	-8	73*	42	-171	98*	84*	100*	51*
CCC(C)(C(=O)Nc1ccc(OC)cc1)N(C)C(=O)Cn1nnnc1N (centres undefined)	-46	x	15	31	-18	-7	x	x	x
Cc1ccc(/C=N/Nc2cccc3cccnc23)c(O)c1	-152	x	-223	-67	-123	8	-77	x	x
Cc1ccc(C(=O)CSc2nnc3ccccn23)c(C)c1	-158	6	-56	-106	-131	-5	-83	x	x
Cc1ccc2c(c1)N(CC(=O)NCCC1=CCCCC1)C(=O)c1cccnc1O2	6	x	-32	-1	20	-4	x	x	x
O=C(CCl)N(c1ccc(Cl)cc1)c1c[nH]c2ccccc12	71*	88*	69*	88*	80*	-5	26	100*	52*	697 NFkB conf=36*
Cc1cccc(Cn2nc(C(C)(C)C)cc2C(=O)Nc2ccc(F)cc2)c1	-45	70	87*	-6	-299	30	x	81*	31	697 NFkB conf=-370
O=S1(=O)C=C(Sc2nnc(-c3ccccc3)o2)c2ccccc21	90*	108*	80*	-2	-44	105*	65*	100*	50*
COC(=O)Nc1sccc1C(=O)Nc1sccc1C(=O)OC	2	-13	61*	-1	39*	-2	x	12	x	697 NFkB conf=-3
O=C(Nc1ccc2ccccc2c1)c1cccc(F)c1	-200	15	-191	-94	-221	7	-127	x	x
Cc1ccn2c(c1)nc(=S)n2C(=O)c1ccccc1	-119	2	44	-48	i	10	x	x	x	697 NFkB conf=-405
CSC1=NC(C(Cl)(Cl)Cl)N=C(c2ccc(C)cc2)N1 (centres undefined)	70*	57	72*	2	-5	5	44	70*	67*
O=C(CSc1ccccc1)Nc1ccc2c(c1)OCCO2	-167	-13	-47	5	-17	x	-81	x	x
COc1ccc(OC)c(C2CC(=O)c3c([nH]c(C(=O)OC(C)C)c3C)C2)c1 (centres undefined)	60*	52	52*	x	-19	31	58*	44*	83*
CCN1CCN(Cc2ccc(NC(=O)c3ccc(C)c(NC(=O)C(=O)c4c[nH]c5ccccc45)c3)cc2C(F)(F)F)CC1	95*	102*!	100*	27	0	110*	24	93*	31
CC(C)Oc1cccc(C(=O)Nc2ccc(Br)cc2F)c1	-195	26	-168	-78	-132	-7	-120	x	x
O=C(Nc1ccc([N+](=O)[O-])cc1)C(=O)Nc1cccc(C(=O)O)c1	56*	32	64*	-138	46*	27	67*	67*	31	697 NFkB conf=23*
Cc1cc(N2CCOCC2)n2nc(-c3cccc(F)c3)cc2n1	-34	x	16	8	-26	-2	x	x	x
SMILES	Jurkat NFkB inh	CSC inhib	Mdm2-MdmX inh	Gli-Sufu antag	697 NFkB inh	Beta cell apopt	Jurkat NFkB conf	Mdm2-MdmX conf	Full FLuc ctr	others
COc1ccccc1-[n+]1c(C)cc(/C=C2\Sc3ccccc3N2C)cc1C	93*	68	82*	85*	2	110*	11	89*	59*
Cc1ccc(N=C/C(C(=O)C(F)(F)F)=C(\O)c2ccco2)cc1Cl	-183	-12	-313	-83	-185	-10	-8	x	x
COC(=O)c1ccc(NC(=O)Cn2nc(C)cc2C)cc1	-1	-3	-16	34	-5	-3	x	x	x
COc1ccc(NC(=O)C(C)N=C2NS(=O)(=O)c3ccccc32)cc1S(N)(=O)=O (centres undefined)	8	x	-3	3	8	-1	x	x	x
Cc1cccc(-c2nc(=S)c3c(o2)CCCC3)c1	-166	-12	-119	-54	-138	-5	-80	x	x
C#CCOCCOCCOCCNc1nc(N2CCN(C(=O)CCCCCCCCCCNC(=O)[C@H](CCCCN)n3cc(CCCC(=O)O)nn3)CC2)nc(N2CCN(C(=O)CCCCCCCCCCNC(=O)[C@H](CCCN=C(N)N)n3cc(C[C@@H](C)CC)nn3)CC2)n1	13	-19	6	-17	10	11	x	x	x
COc1ccc(O)c(C(=O)CC(=O)c2ccc(F)cc2)c1	-133	19	-8	-110	-296	-4	x	x	x	697 NFkB conf=-303
CCN(CC)c1ccc2c(c1)OC(N)=C(C#N)C2c1cccnc1 (centres undefined)	56*	9	66*	62*	31	3	6	60*	92*
COc1ccc(NC2CCCN(C(=O)c3ccccc3C(F)(F)F)C2)cc1 (centres undefined)	8	5	-1	-5	12	-1	x	x	x
COc1ccc(S(=O)Cc2ccc(C(=O)N3CCN(c4cccc(C)c4C)CC3)o2)cc1 (centres undefined)	51*	50	50*	26	-118	-1	20	55*	36*
